PubChem BioAssay (NCATS)
Records with an inconclusive call do not appear. The source made the active and inactive calls. Unless noted, the call rests on the fitted dose curve; in most records, active means well fitted curve in the direction sought with a large enough effect; inconclusive means small, poorly fitted or top-dose-only effect, or another doubt; inactive means no such curve, though single readings can be large; an effect the other way counts as inactive or inconclusive.

Tests used:
[1] = Cell Proliferation Assay Versus the ED40515 IL2 Dependent ATL cell lines (AID 1053195; calls by dose curve); conditions: ED40515 IL2-dependent ATL cells
How it was run: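 CellTiter-Glo luminescence (15 min, RT) measured viability after 48 hours at 37C; cells were ED40515 +IL2, 1000/well, in phenol red-free RPMI with 5% FBS. Controls: DMSO and 9.2 uM bortezomib.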

[2] = High-throughput drug toxicity screening in the BPDCN cell line Gen2.2 (AID 1224824; call rule not given here;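 further: cells exposed to compounds for 48 h before reading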); conditions: Gen2.2 BPDCN cells; at 45.8 µM (top of the series) unless noted
How it was run: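 Readout is ATP luminescence from Gen2.2 cells after two days of drug exposure in serum-containing medium at 37 °C. Values express percent activity, with vehicle defining full signal and 9.2 uM bortezomib defining zero.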

[3] = High-throughput drug toxicity screening in the BPDCN cell line Cal-1 (AID 1224825; call rule not given here); conditions: Cal-1 BPDCN cell viability, qHTS; at 45.8 µM (top of the series) unless noted
How it was run: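 Viability of the BPDCN line Cal-1 is measured as ATP-based luminescence (CellTiter-Glo) following 48 h incubation with compounds. Percent activity uses DMSO-treated wells as 100% and 9.2 uM bortezomib as 0%.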

[4] = qHTS assay for measurement of the activity of small molecule inhibitors on Zika virus induced Caspase-3 activity in human iPSC derived neural progenitor cells (hNPCs) (AID 1224857); conditions: hNPCs ZIKV-induced caspase-3/7, Caspase-Glo luminescence, 6 h; series mostly up to 45.7 µM; further: % of control where 0% means no effect; nearly all actives have a fitted effect of over 65% in size
How it was run: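 Cells were plated at 350 per well and grown 16 to 20 hours. Compound pretreatment lasted one hour, after which ZIKV (2 FFU/cell) was added for 6 hours. Percent inhibition was normalized between uninfected and infected controls.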

[5] = qHTS assay for measurement of the activity of small molecule inhibitors on Zika virus induced Caspase-3 activity in human astrocytoma cells (AID 1224859); conditions: SNB-19 ZIKV-induced caspase-3/7, luminescence, 6 h; series mostly up to 45.7 µM;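 further: plate controls were ZIKV-infected untreated cells for no effect and uninfected cells for full effect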
How it was run: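 Percent inhibition of virus-induced caspase-3/7 signal is calculated against uninfected and ZIKV-infected control cells. Cells are SNB-19, infected at 2 FFU/cell for 6 h after 1 h compound exposure.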

[6] = qHTS Screen of the MIPE 4.0 Collection Against Ewings Sarcoma (RDES) (AID 1259252); conditions: RD-ES Ewing sarcoma viability, CellTiter-Glo, 48 h; series mostly up to 45.8 µM; further: nearly all actives have a fitted effect of over 35% in size; further: potency means the concentration at half of the fitted maximal effect
How it was run: (§1)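 Measured: ATP luminescence (CellTiter-Glo) 10 min after reagent addition, following 48 h drug treatment. Relative luciferase units converted to percent activity, with no-cell wells as full and DMSO wells as zero inhibition.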

[7] = qHTS Screen of the MIPE 4.0 Collection Against Ewings Sarcoma (EW8) (AID 1259255); conditions: EW8 Ewing sarcoma viability, CellTiter-Glo, 48 h; series mostly up to 45.8 µM; further: nearly all actives have a fitted effect of over 35% in size; further: potency means the concentration at half of the fitted maximal effect;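 on viability: 100% = DMSO-treated cells and 0% = medium-only wells without cells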
How it was run: as §1

[8] = qHTS Screen of the MIPE 4.0 Collection Against Ewings Sarcoma (TC32) (AID 1259256); conditions: TC32 Ewing sarcoma viability, CellTiter-Glo, 48 h; series mostly up to 45.8 µM; further: nearly all actives have a fitted effect of over 45% in size; further: potency means the concentration at half of the fitted maximal effect
How it was run: as §1

[9] = Identifying Small Molecule Inhibitors of Pancreatic Cancer Stem Cells (SN12C, Adherent) (AID 1259358); conditions: viability/growth inhibition; series mostly up to 46.1 µM;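 further: cell survival measured after 48 h of compound exposure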; further: potency means the concentration at half of the fitted maximal effect
How it was run: (§2)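 After a 4 h attachment period, compounds were pinned into wells and cultures held 48 h under standard incubator conditions. Viability was then measured as CellTiter-Glo luminescence following 10 min at room temperature.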

[10] = Identifying Small Molecule Inhibitors of Pancreatic Cancer Stem Cells (SN12C, Spheroid) (AID 1259360); conditions: Potency: SN12C spheroid viability; series mostly up to 46.1 µM;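 further: 100% = DMSO-treated cells and 0% = wells without cells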
How it was run: (§3)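 Spheroids grown 14 days in stem cell media on hydrogel-coated nonadherent plates; 2D lines seeded directly. Compounds added after 4 h attachment, 48 h at 37C, 5% CO2; CellTiter-Glo luminescence normalized to DMSO (no inhibition) and no-cell wells (full inhibition).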

[11] = Identifying Small Molecule Inhibitors of Pancreatic Cancer Stem Cells (A278, Adherent) (AID 1259361); conditions: series mostly up to 46.1 µM;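 further: viability read after 48 h compound exposure; nearly all actives have a fitted effect of over 35% in size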;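 on viability (% of control): 100% = DMSO-treated cells and 0% = cell-free media-only wells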
How it was run: as §2

[12] = Identifying Small Molecule Inhibitors of Pancreatic Cancer Stem Cells (Panc1, Adherent) (AID 1259362); conditions: Potency: viability; series mostly up to 46.1 µM;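 further: compound exposure lasted 48 h before the viability read; plate controls were DMSO-treated cells for no effect and cell-free media wells for full effect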
How it was run: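 Viability is scored by CellTiter-Glo luminescence 48 h after dosing, expressed as percent activity against vehicle and no-cell references. Spheroid formats rely on cells cultured 14 days in stem cell media beforehand.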

[13] = qHTS Screen of the MIPE 4.0 Collection Against Ewings Sarcoma (TC71) (AID 1259253); conditions: TC71 Ewing sarcoma viability, CellTiter-Glo, 48 h; series mostly up to 45.8 µM; further: nearly all actives have a fitted effect of over 40% in size; further: potency means the concentration at half of the fitted maximal effect
How it was run: as §1

[14] = P-glycoprotein substrates identified in KB-3-1 adenocarcinoma cell line, qHTS therapeutic library screen (AID 1346986); conditions: KB-3-1 parental cells viability, CellTiter-Glo, 72 h; series mostly up to 44.5 µM; further: nearly all actives have a fitted effect of over 60% in size; on activity change, negative = cytotoxicity: on the % scale 0 is the no-effect control and ±100 the full control effect
How it was run: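 Using luminescence to quantify ATP, parental and P-gp-overexpressing KB cells were compared after 72 h compound titration. KB-8-5-11 was also run with the P-gp inhibitor tariquidar.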

[15] = P-glycoprotein substrates identified in KB-8-5-11 adenocarcinoma cell line, qHTS therapeutic library screen (AID 1346987); conditions: KB-8-5-11 (P-gp overexpressing) viability, CellTiter-Glo, 72 h; series mostly up to 44.5 µM; further: nearly all actives have a fitted effect of over 65% in size; further: potency means the concentration at half of the fitted maximal effect; on activity change, negative = cytotoxicity: on the % scale 0 is the no-effect control and ±100 the full control effect
How it was run: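 Human cervical adenocarcinoma KB-8-5-11 cells, selected in colchicine to over-express P-gp and assayed without it, were exposed for 72 h to titrated compounds. An ATP-based luminescent viability signal gave AC50.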

[16] = Identifying Small Molecule Inhibitors of Pancreatic Cancer Stem Cells (A2780, Spheroid) (AID 1259357); conditions: Potency: A2780 spheroid viability; series mostly up to 46.1 µM; further: potency means the concentration at half of the fitted maximal effect;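 further: spheroids pre-formed over 14 days in stem cell medium on hydrogel; compound exposure lasted 48 h before the ATP luminescence read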
How it was run: as §3

[17] = qHTS assay to identify small molecule inhibitors of chordoma cells - UCH-1 (AID 1259355); conditions: UCH-1 chordoma viability, CellTiter-Glo, 48 h, combination, with auranofin plus four topoisomerase inhibitors; series mostly up to 46.1 µM; further: on the % scale 0 is the no-effect control and ±100 the full control effect; nearly all actives have a fitted effect of over 55% in size
How it was run: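 A 48hr growth-inhibition format: each drug tested at 15 concentrations together with added auranofin, camptothecin, doxorubicin, rubitecan and topotecan, with cell viability quantified as CellTiter-Glo luminescence.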

[18] = qHTS assay to identify small molecule inhibitors of chordoma cells - UCH-2 (AID 1259356); conditions: UCH-2 chordoma viability, CellTiter-Glo ATP luminescence, 48 h; series mostly up to 46.1 µM; further: on the % scale 0 is the no-effect control and ±100 the full control effect
[19] = Natriuretic polypeptide receptor (hNpr1) antagonism - Pilot counterscreen GloSensor control cell line (AID 1347045; calls by dose curve; further: on the % scale 0 is the no-effect control and ±100 the full control effect); conditions: HEK293 cGMP GloSensor cells, SNP-stimulated luminescence, 20 min; series mostly up to 38.3 µM
How it was run: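 The SNP-driven cGMP luminescence signal (50 uM, 20 min, room temperature) was measured in GloSensor HEK293 control cells. Compounds were tested as a LOPAC titration series and preincubated for 30-50 min.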

[20] = Identifying Small Molecule Inhibitors of Pancreatic Cancer Stem Cells (Panc1, Spheroid) (AID 1259359); conditions: Panc1 spheroid cancer stem cell viability; series mostly up to 46.1 µM;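 further: potency means the concentration at half of the fitted maximal effect; compound exposure lasted 48 h before reading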
How it was run: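 Adherent (2D) versus sphere (3D) formats; spheres generated 14 d in SCM beforehand. Compound transferred by pin tool after 4 h, 48 h incubation, CellTiter-Glo endpoint.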

COc1ccccc1[C@H](c1cccc2ccccc12)[C@@](C)(C#N)C(=O)N1CCC(c2cccc(C(F)(F)F)c2)CC1
10.6%: viability (% of control) [3]
2.69%: cell viability, % of control (lower = more cytotoxic) [2]
inactive: Potency [4] | Potency [5] | Potency [9] | Potency [10] | Potency [12]
active: Potency [1] 2.64 µM | Potency [6] 13.2 µM | Potency [7] 6.62 µM | Potency [8] 13.2 µM | IC50 (viability decrease) [11] 6.62 µM

O=C(OCC#CCSc1nnc(-c2ccc3ccccc3c2)o1)c1cc2ccccc2s1
inactive: Potency [9] | Potency [10]
active: Potency [1] 11.8 µM

CC1(C)SCCN(S(=O)(=O)c2ccc(OCC#CCO)cc2)[C@@H]1C(=O)NO
inactive: Potency [4] | Potency [5] | Potency [6] | Potency [7] | Potency [8] | Potency [9] | Potency [10] | IC50 (viability decrease) [11] | Potency [14] | Potency [15]
active: Potency [1] 23.5 µM | Potency [13] 13.2 µM
80%: cell viability, % of control (lower = more cytotoxic) [2]

COc1ccc(-c2ccc3c(N4CCOC[C@H]4C)nc(N4CCOC[C@H]4C)nc3n2)cc1CO
active: Potency [1] 0.0935 µM | Potency [13] 0.0332 µM | Potency [7] 0.0264 µM | Potency [8] 0.0264 µM | Potency [16] 0.0187 µM | Potency [9] 0.0148 µM | Potency [15] 0.0132 µM
inactive: Potency [4] | Potency [5]
11.3%: cell viability, % of control (lower = more cytotoxic) [2]

CN([C@@H](Cc1ccc(OS(=O)(=O)c2cccc3cnccc23)cc1)C(=O)N1CCN(c2ccccc2)CC1)S(=O)(=O)c1cccc2cnccc12
active: Potency [1] 6.62 µM
inactive: Potency [9] | Potency [10] | IC50 (viability decrease) [11] | Potency [12] | activity change, negative = cytotoxicity [14] -0.309% [at 5.11 µM] | activity change, negative = cytotoxicity [15] -4.44% [at 5.11 µM]

Nc1nccc(-c2ccc3noc(-c4ccc(Cl)cc4)c3c2)n1
46.9%: viability (% of control) [3]
inactive: Potency [4] | Potency [5] | Potency [9] | Potency [10] | Potency [15]
active: Potency [1] 23.5 µM | Potency [6] 5.9 µM | Potency [8] 23.5 µM

O=C(O)c1ccc(-c2c[nH]c3ccc(-c4ccccc4)cc23)cc1C1CCCC1
active: Potency [1] 5.26 µM
inactive: Potency [16] | Potency [9] | Potency [10] | Potency [12]

OC(CN1CCC(Cc2ccc(F)cc2)CC1)c1ccc(Cl)cc1 (stereo not drawn)
156%: cell viability, % of control (lower = more cytotoxic) [2]
inactive: Potency [4] | Potency [5] | Potency [6] | Potency [13] | Potency [7] | Potency [8] | activity, negative = inhibition [17] 16.1% [at 9.21 µM] | outcome [18] | Potency [9] | Potency [10] | IC50 (viability decrease) [11] | Potency [15] | outcome [19]
99.3%: viability (% of control) [3]

CC(C)c1onc(-c2c(Cl)cccc2Cl)c1COc1ccc(/C=C/c2cccc(C(=O)O)c2)c(Cl)c1
inactive: Potency [9] | Potency [12]
active: Potency [1] 20.9 µM | Potency [20] 18.7 µM
